Laboratory results reported in PubChem BioAssay AID894 (National Center for Advancing Translational Sciences (NCATS), 2007).
Among all 150,000 compounds or so, about 6,500 (4.3%) were called active. Inconclusive results (about 12%) are left out. The sample holds actives, similar compounds and a random draw of the others, so the mix is not that of the screen. Unmarked numbers belong to inactive results. Calls come from the whole dose curve; as a rule, active = well fitted inhibition curve with a large enough effect (not every such curve was filed as active); inconclusive = small, poorly fitted or top-dose-only effect, or another doubt; inactive = no such curve, though single readings can be large or run the other way.
% is set by controls: 0 for no effect and ±100 for the full control effect; potency is the fitted concentration of half-maximal effect.

These molecules were tested against 15-hydroxyprostaglandin dehydrogenase [NAD(+)] (Homo sapiens) (UniProt P15428) (assay: qHTS Assay for Inhibitors of HPGD (15-Hydroxyprostaglandin Dehydrogenase)). Details: purified HPGD, NADH fluorescence kinetic, PGE2 substrate; activity change, negative = inhibition: stronger effect = lower value.
15-hydroxyprostaglandin dehydrogenase [NAD(+)] (Homo sapiens), sequence (P15428 whole entry, looked up): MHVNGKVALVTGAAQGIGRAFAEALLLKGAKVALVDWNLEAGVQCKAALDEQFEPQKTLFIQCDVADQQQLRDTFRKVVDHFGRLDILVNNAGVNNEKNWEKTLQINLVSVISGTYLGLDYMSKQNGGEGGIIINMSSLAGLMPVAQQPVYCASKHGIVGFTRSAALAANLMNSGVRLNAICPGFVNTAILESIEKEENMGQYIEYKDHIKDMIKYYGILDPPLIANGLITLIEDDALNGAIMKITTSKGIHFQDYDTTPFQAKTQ
Method in brief: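 NADH formation kinetics: reaction with 30 uM PGE2 and 1 mM NAD+ (final), 20 nM enzyme, Tris-HCl pH 8 with Tween 20, after 15 min compound preincubation at room temperature. Fluorescence change, last versus first of five reads.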
Molecule Cc1cc(N2CCOCC2)nc(-c2ccc(Br)cc2)n1 has an activity change, negative = inhibition of -7.33%. COc1cc(CCC(=O)OCC(=O)Nc2cccc(S(N)(=O)=O)c2)cc(OC)c1OC was tested, and the activity change, negative = inhibition was -6.23%. With CCOC(=O)CSc1nc2c(sc(=S)n2CCc2ccccc2)c(=O)n1Cc1ccco1 the Potency was 20 µM (active). For Cc1ccnc(-n2sc3ccccc3c2=O)n1, the Potency was 0.794 µM (active). With Cc1ccc(NC(=S)NC2CCCC2)cc1 the activity change, negative = inhibition was -9.46%. CCc1cccc(C)c1NC(=O)CSc1nnc(-c2ccco2)n1N showed an activity change, negative = inhibition of -10.6%. Work on S=C1Nc2cc(Cl)ccc2Sc2ccccc21 yielded an activity change, negative = inhibition of -14%. Cc1cccc(NC(=O)CSc2nnc(NC(=O)CN3CCOCC3)s2)c1 gave an activity change, negative = inhibition of -8.48%. Work on Cn1cccc1/C=N/NC(=O)c1ccc(OC(F)(F)C(F)F)cc1 yielded an activity change, negative = inhibition of -5.18%. COc1ccc(CC(=O)N/N=C(\C)c2ccccn2)cc1 was tested, and the activity change, negative = inhibition was -4.24%. With CCCc1cc(=O)[nH]c(SCc2cc(=O)oc3c(C)c(C)ccc23)n1 the Potency was 3.55 µM (active). In the case of CCCNC(=O)NC(=O)COC(=O)CC(NC(N)=O)c1ccc(Cl)cc1 (stereo not drawn), the activity change, negative = inhibition is reported as -4.57%. CCOc1cc(-c2noc(CCC(=O)N3CCOCC3)n2)ccc1OC was tested, and the activity change, negative = inhibition was -8.81%. In the case of COc1ccc(C(C[N+](=O)[O-])n2nc(C)cc2C)cc1 (stereo not drawn), the Potency is reported as 31.6 µM (active). For COc1ccc(Cn2nnc3c(=O)[nH]c(C4CCN(C(=O)c5ccccc5Cl)CC4)nc32)cc1, the Potency was 7.94 µM (active). Molecule CCN(CC)C(=O)c1sc(NC(=O)c2ccco2)c(C#N)c1C has an activity change, negative = inhibition of -18.8%. COc1cc(/C=C/C(=O)O)cc(S(=O)(=O)Nc2ccccc2SC)c1OC was tested, and the activity change, negative = inhibition was -7.12%. COc1ccc(C2NC(=S)NC3=C2CCc2ccccc23)cc1OC (stereo not drawn) showed an activity change, negative = inhibition of -17.9%. Molecule CCOc1ccc(C(=O)Nc2nccs2)cc1[N+](=O)[O-] has an activity change, negative = inhibition of -16.3%. With Cc1cccc(N2CCN(C(=O)c3ccccc3NC(=O)C3CCCCC3C(=O)O)CC2)c1 (stereo not drawn) the activity change, negative = inhibition was -8.91%. For CCOC(=O)c1c(NC(=O)c2ccc(N3CCOCC3)c([N+](=O)[O-])c2)sc(C)c1C, the activity change, negative = inhibition was -7.82%. O=C1OC(OC(=O)c2ccccc2Br)C(N2CCOCC2)=C1Cl (stereo not drawn) was tested, and the activity change, negative = inhibition was -15.3%. O=C(/C=C/c1ccc(Cl)cc1Cl)NCc1ccco1 was tested, and the Potency was 15.8 µM (active). With O=C1c2ccccc2C(O)N1Cc1ccccc1Cl (stereo not drawn) the Potency was 12.6 µM (active). For O=C(CCN1C(=O)c2ccccc2C1=O)C1=NN[C@@H]2C(=O)N(c3ccc(F)cc3)C(=O)[C@H]12, the activity change, negative = inhibition was -16.3%. With c1ccc(COc2nsnc2N2CCOCC2)cc1 the activity change, negative = inhibition was -17.1%. For O=C(/C=C/c1ccccc1[N+](=O)[O-])NCC1CCCO1 (stereo not drawn), the Potency was 4.47 µM (active). C=CCn1c(CCNC(=O)c2cccs2)n[nH]c1=S gave an activity change, negative = inhibition of -27.1%. Molecule Cc1cc(F)ccc1S(=O)(=O)N1CCCOC1CNC(=O)C(=O)NCCC1=CCCCC1 (stereo not drawn) has an activity change, negative = inhibition of -6.01%. COc1ccc(-c2nc3c(c4c2C[C@H](c2ccccc2)OC4)CN(C(=O)c2cccnc2)CC3)c(C)c1 showed an activity change, negative = inhibition of -9.44%. Work on O=C(CSc1nc2ccc([N+](=O)[O-])cc2[nH]1)c1ccc(Cl)cc1 yielded an activity change, negative = inhibition of -4.65%. Molecule Nc1nc(SCCOc2ccccc2)n[nH]1 has an activity change, negative = inhibition of -1.6%. With CCN(C(=O)CSc1ncn[nH]1)c1cccc2ccccc12 the activity change, negative = inhibition was -11.5%. For CCC(CC)NC(=O)/C=C/c1cccc([N+](=O)[O-])c1, the activity change, negative = inhibition was -13.1%. Work on Cc1cnc(NC(=O)CSc2nnc(C)s2)s1 yielded an activity change, negative = inhibition of -0.21%. Molecule COc1cc(CN2CC(C)CC(C)C2)cc([N+](=O)[O-])c1O (stereo not drawn) has an activity change, negative = inhibition of -17.1%. Work on COc1cccc(CC(=O)N2CCc3nc(COc4ccccc4)c4c(c3C2)CO[C@@H](C)C4)c1 yielded an activity change, negative = inhibition of -2.54%. c1coc(-c2nc3nc4ccccc4n3nc2-c2ccco2)c1 gave an activity change, negative = inhibition of -14.3%. Molecule O=C(COc1ccccc1F)NNC(=O)c1ccc(N2CCCCC2)c([N+](=O)[O-])c1 has an activity change, negative = inhibition of -21.3%. With COc1ccc(NC(=S)NCC2CCN(c3ccc(OC)cc3)C2)cc1 (stereo not drawn) the activity change, negative = inhibition was -3.49%. Cc1ccc(C(=O)OCC(=O)NCc2ccc3c(c2)OCO3)s1 gave an activity change, negative = inhibition of -10.3%. O=C(Nc1ccccc1N1CCN(C(=O)c2ccccc2)CC1)c1ccc2c(c1)OCO2 showed an activity change, negative = inhibition of -1.04%. In the case of CC(C)C(=O)Nc1ccc(C(=O)NNC(=O)c2cccs2)cc1, the activity change, negative = inhibition is reported as -13.5%. COC(=O)c1cn(-c2ccccc2)nc1-c1cccnc1 showed an activity change, negative = inhibition of -1.05%. O=C(CSc1nnc(SCc2ccc(Cl)cc2)s1)N/N=C/c1ccccc1Cl was tested, and the activity change, negative = inhibition was -3.98%. In the case of O=C(CC(=O)N/N=C\c1cccc(Cl)c1Cl)NCc1ccccc1, the activity change, negative = inhibition is reported as -9.68%. Molecule C=CCn1c(SCc2ccc(Cl)c(Cl)c2)nnc1C(CO)NC(=O)c1ccc(OC)cc1 (stereo not drawn) has an activity change, negative = inhibition of -18.7%. For O=C(c1cc(-c2cccc(O)c2)on1)N1CCc2ccccc2C1, the Potency was 25.1 µM (active). For Cc1nc2nc(SCC(=O)NCc3ccco3)nn2c(C)c1Cc1ccccc1, the Potency was 22.4 µM (active). O=C(Nc1ccn(Cc2ccc(F)cc2)n1)c1ccncc1 gave an activity change, negative = inhibition of 1.11%. CC1CCN(C(=O)c2cc3nc(C4CC4)cc(C(F)(F)F)n3n2)CC1 was tested, and the Potency was 1.26 µM (active). For CCN1C(=O)N[C@@H](CCc2ccccc2)C(C(=O)OC)=C1C, the activity change, negative = inhibition was -3.92%. Molecule O=C1C2C3C=CC(C4CC34)C2C(=O)N1c1nccs1 (stereo not drawn) has an activity change, negative = inhibition of -6.02%. With O=C(/C=C/c1cccc([N+](=O)[O-])c1)NCCSCc1ccco1 the Potency was 25.1 µM (active). Cn1c(=NC(=O)c2cnccn2)sc2ccccc21 gave an activity change, negative = inhibition of -8.2%. Work on O=C(NCC1CCCO1)/C(=C/c1ccc(Cl)cc1)NC(=O)c1ccccc1 (stereo not drawn) yielded an activity change, negative = inhibition of -23%. CCN(CC)c1ccc(C(=O)N/N=C(\C)c2cccc(OC)c2)cc1 gave an activity change, negative = inhibition of -8.48%. C=CCn1c(CC(=O)Nc2cccc(OC)c2)nnc1SCC(=O)NC1CCCCC1 was tested, and the activity change, negative = inhibition was -4.23%.
